CYP2C9 inh: blockers of cytochrome P450 2C9 activity – biochemical, luminescence, ADME assay, primary screen. AID 777, 2007. CYP2C9 Supersomes, luciferin-H conversion. actives 20% (n = 96,000). P11712. inhibition, % at 5 µM;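 active = blocking of liver enzyme CYP2C9 beyond about 50% at 5 µM, limit read from the data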
CYP2C9 act: human CYP2C9 activators, primary screen, biochemical, luminescence; recombinant CYP2C9, luciferin-H conversion; stronger effect = higher value; factor 1 = untreated enzyme, 0 = blocked; activation factor at 5 µM; Cytochrome P450 2C9 (Homo sapiens), P11712; actives 1.4% (n = 96,000);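 active = activation factor of 2 or more for CYP2C9 at a 5 µM dose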;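 note: 0 = sulfaphenazole-blocked wells and 1 = vehicle-only wells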
CYP2C19 inh: blockers of cytochrome P450 2C19 activity – biochemical, luminescence, ADME assay, primary screen | inhibition, % at 5 µM | CYP2C19 Supersomes, luciferin-H EGE luminescence, 30 min | actives 21% (n = 96,000);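 active = CYP2C19 inhibition above a set limit at 5 µM in the primary screen, cut at about 50% in these data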;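 note: plate controls were negative control wells for no effect and 2.5 mM tranylcypromine positive control for full effect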
Target sequence (P33261 whole entry, looked up): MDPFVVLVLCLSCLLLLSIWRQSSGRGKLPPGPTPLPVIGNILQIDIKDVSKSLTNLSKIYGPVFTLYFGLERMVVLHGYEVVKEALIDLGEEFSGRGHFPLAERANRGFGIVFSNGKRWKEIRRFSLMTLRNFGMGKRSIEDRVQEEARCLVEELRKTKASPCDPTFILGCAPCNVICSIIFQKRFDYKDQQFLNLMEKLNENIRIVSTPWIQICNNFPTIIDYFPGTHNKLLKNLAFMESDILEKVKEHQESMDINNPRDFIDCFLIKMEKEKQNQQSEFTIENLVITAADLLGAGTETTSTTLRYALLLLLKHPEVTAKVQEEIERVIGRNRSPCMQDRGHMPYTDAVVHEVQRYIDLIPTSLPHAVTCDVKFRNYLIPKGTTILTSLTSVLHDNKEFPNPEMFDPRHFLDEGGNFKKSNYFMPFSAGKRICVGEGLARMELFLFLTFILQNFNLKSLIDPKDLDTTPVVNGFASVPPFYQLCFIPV
CYP2C19 act: human CYP2C19 activators, primary screen, biochemical, luminescence; Cytochrome P450 2C19 (Homo sapiens), P33261; recombinant CYP2C19, luciferin-H EGE luminescence; stronger effect = higher value; 0 = fully inhibited enzyme, 1 = untreated enzyme; activation factor at 5 µM; 96,000 tested, under 10 active; AID 1025, 2008;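 active = activation factor of at least 2 at 5 µM in the primary screen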;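 note: 0 = wells with 2.5 mM tranylcypromine and 1 = vehicle-only wells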
sEH activator: soluble epoxide hydrolase activators, primary screen, biochemical, human sEH; Bifunctional epoxide hydrolase 2 (Homo sapiens), P34913; purified human sEH enzymatic activity, activator screen; activation, % at 2 µM; actives 0.04% (n = 91,000); in the data active = activation above about 37%
sEH inh: soluble epoxide hydrolase inhibitors, primary screen, biochemical, human sEH; actives 0.34% (n = 91,000); Bifunctional epoxide hydrolase 2 (Homo sapiens), P34913; inhibition, % at 2 µM; recombinant human sEH enzymatic activity assay; in the data active = inhibition above about 80%
The depositor's hits bear a star; . = not tested or not shown. This is a sample that favours compounds with a hit; in the whole collection about 27% have one here.

SMILES	CYP2C9 inh	CYP2C9 act	CYP2C19 inh	CYP2C19 act	sEH activator	sEH inh
Nc1nc(-c2nc3ccccc3[nH]2)cs1	20.2	0.8	40.6	0.6	20.7	-21.3
CC1CCCN(c2c([N+](=O)[O-])c(=O)oc3ccccc23)C1 (stereo unspecified)	26.3	0.7	94.3*	0.1	18.3	-18.1
Cc1ccc(-c2nn3c(-c4ccco4)nnc3c3ccccc23)cc1S(=O)(=O)N1CCOCC1	17.3	0.8	5.8	0.9	.	.
Fc1ccc(CSc2nc3ncccc3[nH]2)cc1	51.1*	0.5	81.9*	0.2	3.2	-3.2
Cc1ccc(NC(=O)N(C2=NCC(C)S2)c2ccccc2)cc1 (stereo unspecified)	.	.	.	.	8.7	-6.0
CC(=O)Nc1ccc(Oc2cc(C#N)c(C#N)cc2N2CCOCC2)cc1	52.6*	0.5	41.6	0.6	6.7	-4.7
CC/C(=C\C(=O)c1cccnc1)Nc1ccc(C)c(C)c1	57.6*	0.4	71.1*	0.3	.	.
CC(C)(C)OC(=O)Cn1c(=O)cnc2ccccc21	-9.7	1.1	34.3	0.7	0.4	1.0
CC1CCN(C(=O)COC(=O)[C@H](C)NS(=O)(=O)/C=C/c2ccccc2)CC1	-63.8	1.6	36.8	0.6	8.4	-10.3
CCSc1nnc(Cc2cc(=O)[nH]c(=O)[nH]2)n1-c1cc(C)ccc1C	-9.0	1.1	-14.7	1.1	2.6	-4.1
C#CCSc1nnc(-c2c[nH]c3ccccc23)n1C	-3.7	1	15.0	0.8	.	.
Cc1ccc(NC(=S)NNc2ncc(C(F)(F)F)cc2Cl)c(C)c1	-58.2	1.6	67.2*	0.3	-12.4	13.0
Cc1cc(Cl)ccc1OCc1nc(-c2ccc(O)cc2)n[nH]1	93.8*	0.1	96.8*	0	-0.7	4.4
CC(C)NC(=O)CN(CCc1ccccc1)S(C)(=O)=O	10.8	0.9	82.4*	0.2	.	.
Cc1nnc(SCc2nnc(-c3ccc(Cl)cc3)o2)n1-c1ccccc1	46.2	0.5	60.4*	0.4	.	.
COC(=O)c1ccc(CSc2nnnn2Cc2ccccc2)cc1	78.2*	0.2	31.0	0.7	-6.0	9.5
N#C/C(=C\c1ccc(-c2cccc(Cl)c2)o1)C(=O)Nc1cccc2cccnc12	-26.2	1.3	-1.5	1	-4.6	5.9
O=C(/C=C/c1c(Cl)cccc1Cl)Nc1ccncc1	93.1*	0.1	93.7*	0.1	-5.9	7.2
O=C(NCc1ccco1)c1cc2c(s1)CSC2	56.5*	0.4	32.3	0.7	-52.3	51.6
Cc1cc(C(=O)CN2CC(C)OC(C)C2)c(C)n1-c1ccccc1 (stereo unspecified)	8.2	0.9	4.4	1	.	.
FC(F)(F)c1nc(Oc2ccccc2)c2ccccc2n1	32.8	0.7	38.1	0.6	2.0	-0.2
Cc1cc(O)c(C(C[N+](=O)[O-])c2ccc(Cl)cc2)c(=O)o1 (stereo unspecified)	83.7*	0.2	47.0	0.5	8.7	-5.8
O=C(CCc1ccccc1)Nc1cccc(NC(=O)CCc2ccccc2)c1	88.1*	0.1	45.4	0.5	23.3	-25.6
CCC(Cc1ccccc1)NC(=O)CCn1cccc1 (stereo unspecified)	66.3*	0.3	65.7*	0.3	-15.0	17.6
COc1cccc(-n2c(=O)[nH]cc(C(=O)Nc3ccc(NC(C)=O)cc3)c2=O)c1	5.3	0.9	3.4	1	1.9	1.6
SMILES	CYP2C9 inh	CYP2C9 act	CYP2C19 inh	CYP2C19 act	sEH activator	sEH inh
COc1ccc(-n2nc(C(=O)Nc3ccc4c(c3)OCO4)c3ccccc3c2=O)cc1	78.6*	0.2	14.3	0.9	.	.
O=C1c2ccccc2C(=O)N1CC1c2ccccc2CCN1S(=O)(=O)c1cnc[nH]1 (stereo unspecified)	97.2*	0	78.4*	0.2	.	.
CC1Cc2ccccc2N1C(=O)CSc1ncccc1C(=O)O (stereo unspecified)	-12.0	1.1	-10.2	1.1	0.6	-1.4
C=CCOc1ccc(NC(=O)C(=O)NCCCn2ccnc2)cc1	47.1	0.5	47.7	0.5	-4.3	6.0
NC(=O)C1CCN(C(=O)c2ccc(Oc3ccccc3)cc2)CC1	55.5*	0.4	13.2	0.9	5.8	-3.6
CCN(CC)c1ccc2c(c1)OC(N)=C(C#N)C2c1cccnc1 (stereo unspecified)	45.1	0.5	82.2*	0.2	.	.
COc1cccc(C(C(=O)NC2CCCCC2)N(CC2CCCO2)C(=O)CNC(=O)c2ccco2)c1 (stereo unspecified)	.	.	.	.	1.6	-2.5
CCc1ccc2[nH]c(=O)c(CN(CCCN3CCOCC3)C(=O)Nc3ccc(Cl)cc3)cc2c1	38.2	0.6	39.2	0.6	-2.6	2.3
O=C(CSc1nc(Nc2ccccc2)nc(N2CCOCC2)n1)Nc1ccc2c(c1)OCCO2	60.4*	0.4	61.1*	0.4	-3.7	5.8
O=c1c2ccc(-c3nnc4n3-c3ccccc3SC4)cc2nc2n1CCCCC2	.	.	.	.	-4.1	6.0
CCOc1ccc(CCNC(=O)C2CCCN(c3nnc(-n4cccc4)s3)C2)cc1OCC (stereo unspecified)	60.5*	0.4	49.4	0.5	-9.6	9.8
Nc1ccc(S(=O)(=O)N2CCCc3ccccc32)cc1	-273.1	3.7*	73.7*	0.3	-9.0	11.1
CCc1c(C#N)c(N)nc(SCC(=O)OCc2ccccc2)c1C#N	7.3	0.9	6.1	0.9	-7.0	5.8
CCn1c(=NC(=O)CSCC(=O)Nc2nccs2)sc2ccccc21	83.7*	0.2	92.4*	0.1	-0.8	2.8
COc1ccc(-c2cc(N)n(S(=O)(=O)c3ccc(C)cc3)n2)c(OC)c1	41.2	0.6	10.9	0.9	21.7	-24.9
CCN(CC)c1ccc(C2C3CCCCC3(O)CCN2CC(=O)N2CCCCC2)cc1 (stereo unspecified)	-9.9	1.1	5.0	0.9	12.6	-14.6
CCOC(=O)c1cccc(NC(=O)CNS(=O)(=O)c2cccs2)c1	.	.	.	.	-7.3	8.0
Cc1cccc(NC(=O)CSc2nc(COc3ccccc3)nc3ccccc23)c1C	90.5*	0.1	38.7	0.6	-18.1	16.4
Cc1ccc(NC(=O)COn2nnc3ccc(S(=O)(=O)N(C)C)cc32)cc1F	97.5*	0	88.7*	0.1	-1.0	2.4
COc1cc(OC)c(S(=O)(=O)NCc2ccco2)cc1S(=O)(=O)NCc1ccco1	-6.8	1.1	-8.7	1.1	-4.5	9.4
CCOC(=O)N1CCN(c2ccc(C(=O)c3cccc(F)c3)cc2)CC1	82.0*	0.2	66.8*	0.3	13.7	-12.1
COCCCn1c(SCC(=O)N2CCCCC2C)nnc1-c1ccco1 (stereo unspecified)	-8.9	1.1	9.8	0.9	0.0	-1.4
O=C(Cn1cnc2c(nnn2Cc2ccc(F)cc2)c1=O)NCc1ccco1	.	.	.	.	-3.8	1.8
N#Cc1ccccc1NCc1ccccc1	6.9	0.9	32.6	0.7	21.2	-17.0
CCOC(=O)c1c(NC(=O)c2ccoc2C)sc(C(=O)N(C)C)c1C	83.4*	0.2	57.2*	0.4	-10.5	8.8
Cc1ccc(-n2nc(C)c3c2OC(N)=C(C#N)C3c2ccco2)cc1 (stereo unspecified)	36.7	0.6	18.1	0.8	-7.9	7.4
